hcDAF-12 act = activators of H. contortus DAF-12 nuclear receptor; HEK293 hcDAF-12 lit1-tk-luc reporter, luminescence; 0% DMSO, 100% Δ7-dafachronic acid; activation, % at 6.8 µM; actives 1.4% (n = 370,000);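 active = activation above the mean of all tested compounds plus 3 SD, cut at about 5.5% in these data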;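 note: 100% = response to 3 µM Δ7-dafachronic acid high control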
Wnt bcat act = Wnt/beta-catenin pathway activation; Wnt/beta-catenin reporter cell assay, activator, plate reader; actives 1.2% (n = 300,000); activation, % at 9.35 µM; in the data active = activation above about 30%, passing the limit was not always enough; inconclusive = no clear call, values can overlap the other calls;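 note: 0% = neutral control wells and 100% = positive control wells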
hgDAF-12 ag = hgDAF-12 agonism, primary luciferase screen; HEK293 GAL4-hgDAF12 UAS-luciferase reporter, agonist luminescence; normalized to butyrate control; activation, % at 6.8 µM; actives 1.8% (n = 370,000); AID 687014;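 active = activation above a cutoff set at the mean of all screened compounds plus 3 SD, cut at about 10% in these data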;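 note: 0% = DMSO wells and 100% = sodium butyrate wells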
DAX1 StAR inh = inhibitors of DAX1 repression of SF-1 activated StAR promoter; HEK293T StAR-luciferase reporter, SF-1/DAX-1 repression relief; inhibition, % at 6.8 µM; actives 1.1% (n = 370,000); AID 652010;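 active = inhibition above the mean over all tested compounds plus 3 SD, cut at about 3.6% in these data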;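 note: 0% = DAX-1 cells with DMSO and 100% = cells lacking DAX-1 with DMSO; higher inhibition means more luminescence from relief of DAX-1 repression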
ssDAF-12 act = activates DAF-12 receptor from parasite S. stercoralis; HEK293 ssDAF-12/GRIP1 lit1-tk-luc reporter, luminescence; % of 3 µM dafachronic acid response; activation, % at 6.8 µM; actives 1% (n = 370,000);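 active = activation above the mean over all tested compounds plus 3 SD, cut at about 0.9% in these data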;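 note: 0% = DMSO-only wells and 100% = 3 µM delta7-dafachronic acid wells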
esBAF inh = SWI/SNF esBAF complex inhibition; actives 2% (n = 350,000); reporter increase, % at 12.5 µM; mouse ES cells, Bmi1-luciferase knock-in reporter, 24 h; 100% = twice the neutral-well signal; in the data active = activation above about 40%; inconclusive = no clear call, values can overlap the other calls;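 note: 0% = median of the plate's neutral control wells and 100% = double that signal; a rise in the Bmi1 reporter signal indicates esBAF inhibition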
Numbers without * were called inactive; u = inconclusive; x = not tested or not shown. This is a sample that favours compounds with a hit; in the whole collection about 4.2% have one here.

SMILES	hcDAF-12 act	Wnt bcat act	hgDAF-12 ag	DAX1 StAR inh	ssDAF-12 act	esBAF inh
CN(C)c1ccc(/C=N\NC(=O)c2cccc3cc[nH]c23)cc1	2	10	10	-1	-1	54*
CCc1ccc(C2C(C(=O)O)c3ccccc3C(=O)N2C)cc1 (stereo unspecified)	0	x	0	0	-1	7
Cc1ccc(-c2csc(NC(=O)c3cccc(C)c3)c2C(=O)O)cc1	0	40*	-2	0	-1	x
NC(=O)c1ccc(Cn2c(C(=O)c3ccc(Cl)cc3)c3ccccc3[n+]2[O-])cc1	5.7*	-1	1	0	0	6
COC(=O)C(Cc1ccc(OC(=O)c2ccccc2C)cc1)N1Cc2ccccc2C1=O (stereo unspecified)	2	x	4	1	-1	x
CCNC(=O)C[C@H]1CC[C@H]2[C@@H](COC[C@@H](O)CN2C(=O)Nc2ccc3c(c2)OCO3)O1	x	x	x	x	x	53*
Cc1ccc(-c2csc(NC(=O)COC(=O)c3cccc(S(=O)(=O)N4CCOCC4)c3)n2)cc1	1	45*	7	3.6*	-1	x
Cc1ccc(S(=O)(=O)Nc2ccc3c(c2)C(=O)N([C@@H](C)CO)C[C@H](C)[C@@H](CN(C)C(=O)c2ccccc2)OCCCC[C@@H](C)O3)cc1	x	x	x	x	x	7
CCCN(CCC)C(=O)Cn1c2ccccc2c2nc(=O)cc(C)n21	4	1	-1	1	1.1*	-6
C[C@@H]1CN([C@H](C)CO)C(=O)c2cc(/C=C/c3ccccc3)cnc2O[C@@H]1CN(C)Cc1cncnc1	x	x	x	x	x	-3
O=C(NC1CCCCC1)N[C@H]1CC[C@H](CC(=O)N2CCOCC2)O[C@H]1CO	x	x	x	x	x	-6
NC(=O)c1ccsc1NC(=O)CN1C(=O)NC2(CCCCC2)C1=O	1	1	-1	1	0	0
CN=C1S/C(=C\c2cn(CC(=O)OC)c3ccccc23)C(=O)N1C	5	-1	-2	0	0.9*	x
CC(C)(C)NC(=O)c1ccccc1-c1nc2ccccc2s1	1	-1	0	-1	1.6*	-13
Clc1ccc(-n2nnc(-c3cccnc3)n2)cc1Cl	4	32*	7	2	1	83*
Cc1nc(SCC(=O)Nc2ccc3c(c2)OCO3)c(C#N)c2c1CCCC2	0	3	1	0	-1	35
COc1cccc(C(=O)Oc2ccccc2/C=C\C(=O)c2cc3ccccc3o2)c1	6.5*	152*	10	0	1.6*	x
CCOc1cc(/C=N/NC(=O)c2ccccn2)ccc1OC(=O)c1cccs1	2	7	6	3	-1	18
CC(=O)c1cccc(NC(=O)c2ccc3c(Cl)c4c(nc3c2)CCCC4)c1	-1	6	-1	0	-2	x
O=C(O)C1CC(=O)N(c2ccc(OCc3ccccc3Cl)cc2)C1 (stereo unspecified)	0	x	-2	0	-1	x
Cn1cnnc1SCC(=O)Nc1ccc2nc(SCc3ccccc3)sc2c1	2	16	9	-1	-1	69*
CC(C)CC#Cc1cnc2c(c1)C(=O)N([C@H](C)CO)C[C@H](C)[C@@H](CN(C)C(=O)C1CCOCC1)O2	x	x	x	x	x	-1
Nc1c(/C=C2\C=Nc3ccccc32)c(=O)nc2sc(CC(=O)N3CCOCC3)nn12	5	0	6	3.7*	0	-8
O=C(Nc1ccc2oc(-c3ccccc3)nc2c1)c1ccncc1	-3	x	-3	-2	-2	54*
CCOC(=O)N1CCN(C(=O)c2ccc3nc(N4CCC(C)CC4)sc3c2)CC1	-1	x	0	-1	-2	58*
SMILES	hcDAF-12 act	Wnt bcat act	hgDAF-12 ag	DAX1 StAR inh	ssDAF-12 act	esBAF inh
C/C(=N\Nc1cccc(C(=O)O)c1)c1ccc(Cl)s1	0	16	8	2	-1	73*
C[C@@H]1CN([C@@H](C)CO)C(=O)c2cc(C#CCN(C)C)cnc2O[C@H]1CN(C)C	x	x	x	x	x	0
CCOC(=O)c1sc(NC(=S)NC(=O)C2CC2)cc1C	0	3	-2	0	-2	x
Cc1c(Cl)cccc1NC(=S)NCCc1ccc(Cl)cc1	-3	0	1	0	-1	5
CNC(=O)c1c(Br)cnn1-c1ccc(C)cc1	3	18	12*	3.7*	-1	84*
CCN1CCN(Cc2ccc(NC(=O)Nc3ccccc3OC)cc2)CC1	5	-3	12*	1	0	6
CCOC(=O)C1CCCN(C(=O)c2ccc3nc(-c4ccccc4)c(-c4ccccc4)nc3c2)C1 (stereo unspecified)	-3	-3	-3	-1	-1	-5
CCN1CCC2(CC1)Oc1c(OC)cccc1C1CC(c3cccnc3)=NN12 (stereo unspecified)	0	36*	2	1	-1	x
Cc1cc(C(=O)CN2C(=O)NC3(CCCCCC3)C2=O)c(C)n1C	0	29	4	2	-1	44*
C[C@H](CO)N1C[C@H](C)[C@@H](CN(C)C)Oc2ccc(NS(=O)(=O)c3ccc(Cl)cc3)cc2CC1=O	x	x	x	x	x	-4
COc1ccc(N=Nc2c(N)nn(C)c2N)cc1	1	9	10	3	1.2*	44*
Cc1ccc(S(=O)(=O)N(C)C[C@@H]2OCCCC[C@@H](C)Oc3ccc(NS(=O)(=O)c4cccs4)cc3C(=O)N([C@@H](C)CO)C[C@@H]2C)cc1	x	x	x	x	x	4
O=C(CNS(=O)(=O)c1cccc(Cl)c1)Nc1ccc(-c2nc3ccccc3s2)cc1	3	u	11*	2	0	x
N#C/C(=C\c1ccc([N+](=O)[O-])cc1)c1ccccn1	0	39*	6	-1	-1	x
N#C[C@@H]1N[C@@H](CO)[C@H]1c1ccc(C#Cc2ccc(F)cc2)cc1	x	x	x	x	x	10
C[C@H](CO)N1C[C@H](C)[C@H](CN(C)C(=O)Nc2ccc3c(c2)OCO3)OCc2ccccc2-c2c(n(C)c3ccccc23)C1=O	x	x	x	x	x	93*
[O-]/[N+](=C/c1ccco1)c1ccccc1	3	7	5	0	0	14
O=C(Nc1ccc2c(c1)oc1ccccc12)c1cccnc1	0	x	9	0	-1	68*
O=C(Cc1csc(NC(=O)Nc2cccc(Cl)c2)n1)NCc1cccnc1	0	-1	1	1	0	13
CO[C@H]1CN(C)C(=O)c2ccc(NC(C)=O)cc2OC[C@@H](C)N(C(=O)C2CCOCC2)C[C@@H]1C	x	x	x	x	x	4
O=C(Nc1cccnc1)Nc1ccc2c(c1)OCO2	5	x	8	1	0	42*
c1ccc2nc(SCc3cn4ccccc4n3)cnc2c1	0	38*	4	0	-1	x
Cc1ccc(-n2[nH]c(C)c(/C=C3/C=Nc4ccccc43)c2=O)cc1C	3	-2	3	0	-1	54*
COc1ccc(NC(=O)Nc2cccc3c2O[C@@H](CN(C)CC2CCCCC2)[C@H](C)CN([C@@H](C)CO)C3=O)cc1	x	x	x	x	x	0
